Bioassay records (PubChem)
ugtP null kill = growth inhibition of ugtP-null S. aureus, primary screen, RN4220 ugtP deletion, OD600; 16 h; growth inhibition, % (test concentration not listed); hit rate 0.54% among 330,000; AID 1259309, 2017; in the data active = growth inhibition above about 68%;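 note: plate controls were untreated wells for no effect and antibiotic for full effect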
TcdB GH inh = TcdB glycohydrolase inhibitors, primary screen, biochemical, single point, plate reader; Toxin B (Clostridioides difficile), P18177; TcdB glycohydrolase enzymatic assay; inhibition, % at 9.99 µM; hit rate 0.24% among 350,000; AID 652162, 2013; in the data active = inhibition above about 10%
Target sequence (P18177 whole entry, looked up): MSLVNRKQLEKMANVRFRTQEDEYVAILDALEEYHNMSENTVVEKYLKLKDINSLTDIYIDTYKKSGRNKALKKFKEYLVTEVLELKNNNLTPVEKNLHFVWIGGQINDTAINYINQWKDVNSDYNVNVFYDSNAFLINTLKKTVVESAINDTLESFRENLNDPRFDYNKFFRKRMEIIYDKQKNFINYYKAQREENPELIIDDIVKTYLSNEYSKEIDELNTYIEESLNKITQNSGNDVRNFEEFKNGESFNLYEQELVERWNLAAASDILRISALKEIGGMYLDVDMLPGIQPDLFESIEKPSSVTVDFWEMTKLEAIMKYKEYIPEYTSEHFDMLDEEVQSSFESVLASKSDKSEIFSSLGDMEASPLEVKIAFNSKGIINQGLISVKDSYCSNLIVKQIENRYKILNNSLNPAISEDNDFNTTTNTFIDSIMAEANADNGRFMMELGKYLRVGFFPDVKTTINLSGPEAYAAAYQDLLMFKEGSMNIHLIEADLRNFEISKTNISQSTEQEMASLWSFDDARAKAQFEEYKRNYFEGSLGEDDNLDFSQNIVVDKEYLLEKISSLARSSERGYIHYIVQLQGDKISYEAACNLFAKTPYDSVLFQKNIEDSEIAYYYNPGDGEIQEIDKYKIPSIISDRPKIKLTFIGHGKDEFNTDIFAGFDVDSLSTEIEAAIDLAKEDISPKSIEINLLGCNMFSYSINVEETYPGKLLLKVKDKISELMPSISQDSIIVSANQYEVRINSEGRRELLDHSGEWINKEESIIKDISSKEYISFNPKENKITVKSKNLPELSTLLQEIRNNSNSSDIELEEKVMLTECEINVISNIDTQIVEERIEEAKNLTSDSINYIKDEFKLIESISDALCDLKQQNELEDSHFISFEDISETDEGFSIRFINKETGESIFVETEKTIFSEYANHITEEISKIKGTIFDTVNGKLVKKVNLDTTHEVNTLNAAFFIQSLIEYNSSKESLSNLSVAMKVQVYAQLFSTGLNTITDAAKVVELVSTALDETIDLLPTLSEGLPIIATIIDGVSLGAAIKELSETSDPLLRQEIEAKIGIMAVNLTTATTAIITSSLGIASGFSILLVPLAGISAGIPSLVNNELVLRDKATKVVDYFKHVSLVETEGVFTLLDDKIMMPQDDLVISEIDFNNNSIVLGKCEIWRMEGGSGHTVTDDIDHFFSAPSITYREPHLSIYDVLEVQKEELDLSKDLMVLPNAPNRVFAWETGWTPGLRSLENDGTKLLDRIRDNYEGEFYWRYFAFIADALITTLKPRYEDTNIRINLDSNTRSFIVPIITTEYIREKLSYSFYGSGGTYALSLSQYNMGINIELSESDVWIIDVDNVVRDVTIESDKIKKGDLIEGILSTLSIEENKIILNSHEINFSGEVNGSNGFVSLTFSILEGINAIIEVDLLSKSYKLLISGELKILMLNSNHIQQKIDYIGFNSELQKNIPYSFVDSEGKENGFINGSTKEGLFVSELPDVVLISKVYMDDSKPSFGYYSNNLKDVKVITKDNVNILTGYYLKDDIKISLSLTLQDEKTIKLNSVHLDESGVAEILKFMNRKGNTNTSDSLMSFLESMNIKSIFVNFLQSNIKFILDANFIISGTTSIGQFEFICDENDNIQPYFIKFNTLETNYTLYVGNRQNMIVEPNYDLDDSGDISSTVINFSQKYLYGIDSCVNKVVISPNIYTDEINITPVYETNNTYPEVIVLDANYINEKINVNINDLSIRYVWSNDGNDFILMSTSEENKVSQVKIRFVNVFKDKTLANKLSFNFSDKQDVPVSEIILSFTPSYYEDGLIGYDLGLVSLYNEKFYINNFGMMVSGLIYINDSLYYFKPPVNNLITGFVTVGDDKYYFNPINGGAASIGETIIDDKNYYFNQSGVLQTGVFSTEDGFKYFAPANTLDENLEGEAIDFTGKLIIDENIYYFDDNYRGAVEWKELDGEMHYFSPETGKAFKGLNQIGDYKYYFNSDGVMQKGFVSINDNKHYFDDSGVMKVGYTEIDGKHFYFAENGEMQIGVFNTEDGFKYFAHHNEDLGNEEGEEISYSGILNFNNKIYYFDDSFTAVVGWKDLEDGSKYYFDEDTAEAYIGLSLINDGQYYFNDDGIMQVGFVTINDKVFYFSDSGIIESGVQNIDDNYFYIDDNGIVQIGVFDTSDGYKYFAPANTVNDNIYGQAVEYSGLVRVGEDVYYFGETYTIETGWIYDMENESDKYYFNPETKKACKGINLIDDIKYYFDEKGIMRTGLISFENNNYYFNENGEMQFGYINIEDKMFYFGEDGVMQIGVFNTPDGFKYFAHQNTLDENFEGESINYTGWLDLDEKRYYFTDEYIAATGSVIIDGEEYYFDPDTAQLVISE
BH1578 lux ind = inducers of Vibrio cholerae quorum light production without autoinducers, primary screen, BH1578 luxS cqsA deficient, single point | V. cholerae BH1578 lux reporter, luminescence, 6 h | AID 588436, 2011 | hit rate 0.16% among 350,000 | activation, % at 18.7 µM; in the data active = activation mostly above about 9.7%, no sharp cut-off
RN4220 kill = growth inhibition of S. aureus RN4220, primary screen, OD600; 16 h; inhibition, % (concentration not given with the values); hit rate 0.33% among 330,000; AID 1259311, 2017; in the data active = inhibition above about 85%;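 note: plate controls were untreated cells for no effect and reference antibiotic for full effect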
An asterisk follows results filed as active; i = inactive; . = no result given; + = active, no number. A selection: hits, their analogues and other compounds. The true share with any hit is near 0.67%.

SMILES	ugtP null kill	TcdB GH inh	BH1578 lux ind	RN4220 kill
O=C(c1ccc([N+](=O)[O-])o1)N1CCN(Cc2ccccc2)CC1	1	1	-1	-1
Cc1nc2c(=O)n(C)c(=O)nc-2n(C)n1	39	.	0	37
CCn1cc(C(=O)O)c(=O)c2cnc(N3CCN(C(=S)NC(=O)c4ccc(Cl)cc4Cl)CC3)nc21	25	-1	0	40
CCCOc1ccc(C(=O)ON=C(CC)c2ccc(C)cc2)cc1	93*	.	.	-2
O=C(/C=C/c1ccco1)NC(=S)Nc1ccccc1	93*	1	0	2
CC(NC(=O)c1nc[nH]c1C(=O)NC(C)C(=O)OC(C)(C)C)C(=O)OC(C)(C)C (stereo not given)	0	.	.	8
Cc1cscc1-c1nc(NCC2CC2)nc2ccsc12	.	11*	5	.
c1ccc(OCc2nnc3n2N=C(c2ccccc2)CS3)cc1	1	3	0	13
COc1cccc(OCC(=O)NC2CCCCCC2)c1	5	2	-1	3
COC(=O)c1cccc(NC(=S)Nc2ccc(Cl)c(Cl)c2)c1	90*	1	0	100*
COc1ccc2c(=O)c3c(=O)n(Cc4ccco4)c(-c4ccco4)nc3oc2c1	-18	.	i	10
CCn1cc(C(=O)O)c(=O)c2cc(F)c(N3CCN(C(=S)NC(=O)c4ccc(F)c(F)c4)CC3)cc21	100*	5	i	100*
CC(=NNC(=O)c1ccncc1)c1ccc(NC(=O)c2ccc(Cl)cc2)cc1	2	.	.	5
CC(C)c1ccc(CNc2cc(N3CCCC3)ccc2[N+](=O)[O-])cc1	1	1	4	7
O=C(Nc1ccc(OC(F)(F)F)cc1)Nc1cccc([N+](=O)[O-])c1	100*	.	0	100*
COc1ccc(C(=O)N2C(=S)NC(=O)/C2=C\c2ccc(C)cc2)cc1	100*	1	0	-9
Brc1ccc(-c2csc(NN=Cc3cccnc3)n2)cc1	44	.	.	7
NCCCCC1CNC(=O)C(=O)N1CCC12CC3CC(CC(C3)C1)C2 (stereo not given)	-3	.	.	6
O=S1(=O)Nc2c(ccc3cccnc23)-c2ccccc21	98*	.	i	98*
CCOc1cc(/C=C2\SC(=S)N(NS(=O)(=O)c3ccc(C)cc3)C2=O)ccc1O	73	-1	i	85*
Cc1nn(C)c(C)c1NC(=O)Nc1ccc(Cl)c(Cl)c1	89	1	-3	+
COC(=O)n1c(=O)oc2ccccc21	-9	.	0	2
CCn1cc(C(=O)NCc2cccnc2)c(=O)c2cc(F)c(N3CCN(C(=O)c4ccco4)CC3)cc21	100*	.	-1	96*
Nc1nnc(-c2ccccc2F)s1	-3	-1	0	0
CC(C)(C)C(=O)NC(=S)NNC(=O)c1sc2ccccc2c1Cl	97*	.	0	94*
SMILES	ugtP null kill	TcdB GH inh	BH1578 lux ind	RN4220 kill
Cc1nc(-c2cccc(NS(=O)(=O)c3ccc4ccccc4c3)c2)cs1	91*	.	0	18
CC1(C)S[C@@H]2[C@H](NC(=O)Cc3ccccc3)C(=O)N2[C@H]1C(=O)O	100*	0	i	100*
CC(C)Oc1nc(-c2ccc(Cl)cc2)nc2ccccc12	71	-1	0	-6
Cc1[nH]c2ccccc2c1C(=O)COC(=O)c1ccc([N+](=O)[O-])s1	96*	0	i	90*
CCc1nc(C)cn1S(=O)(=O)c1ccc([N+](=O)[O-])cc1	94*	0	i	97*
O=[N+]([O-])c1c(Nc2cccc(O)c2)cc(Cl)c2nonc12	.	0	-1	.
O=C(NN=Cc1ccc[nH]1)c1cccc([N+](=O)[O-])c1	7	.	.	8
O=C(Cn1cc2c(n1)CCCC2)NC1CCCCCC1	-2	-1	0	1
Cc1[nH]nc(-c2ccc(O)cc2O)c1Oc1ccccc1	-19	11*	i	7
O=c1c2oc3nc4c(cc3c2ncn1CCCc1ccccc1)CCCC4	-6	11*	-2	5
Oc1ccc(N=Nc2ccccc2C(F)(F)F)c2cccnc12	99*	0	i	96*
CN(C)CCNC(=O)c1cc2c(s1)-c1ccc(Cl)cc1SC2	.	12*	0	.
CCCOC(=O)c1ccc(Oc2c(-c3ccc(O)cc3O)n[nH]c2C)cc1	48	.	.	37
S=c1[nH]c2ccccc2n1Cc1ccccc1	8	1	0	6
COCCn1c(NC(=S)NC(=O)C2CC2)cc(=O)[nH]c1=O	1	23*	-3	1
O=C(CSc1cccc2cccnc12)NN=Cc1ccncc1	1	.	.	1
CC(=NNC(=O)CN1CCN(S(=O)(=O)c2ccc(C)cc2)CC1)c1ccncc1	8	.	.	4
O=C(C[C@H]1CC[C@@H]2[C@H](COC[C@@H](O)CN2C(=O)Nc2ccc(Cl)c(Cl)c2)O1)NCc1ccncc1	.	18*	.	.
CCC(=O)ON=C(N)c1ccc(Oc2cc(C)c(Cl)c(C)c2)c([N+](=O)[O-])c1	3	.	.	7
CCc1cccc2sc(N3CCN(C(=O)c4ccc([N+](=O)[O-])o4)CC3)nc12	99*	.	-3	100*
Cc1ccc(-n2nc(C(=O)N3CCOCC3)cc2-c2ccc(Cl)cc2)cc1	92*	.	0	-3
C#CCOCCOCCOCCNc1nc(N2CCN(C(=O)C(CCC(=O)O)n3cc(C(N)C(C)CC)nn3)CC2)nc(N2CCN(C(=O)C(C(C)CC)n3cc(C(N)Cc4ccc(O)cc4)nn3)CC2)n1 (stereo not given)	0	.	.	4
CN(CCCS(=O)(=O)[O-])c1ccc(/C=C/c2ccc3ccccc3[n+]2C)cc1	2	0	i	2
COc1cc2[nH]c(=S)n(NC(=O)c3ccccc3)c(=O)c2cc1OC	18	.	+	8
FC(F)Sc1ccc(NC(=S)NCC2CCCCC2)cc1	100*	0	0	99*
O=C(NN=Cc1ccc(O)cc1)c1ccc(NC(=O)c2ccccc2Br)cc1	2	.	.	2
O=c1[nH]c2ccc(S(=O)(=O)N3CCN(c4ccccc4F)CC3)cc2s1	101*	.	i	-12
CCn1cc(C(=O)O)c(=O)c2cc(F)c(N3CCNCC3)nc21	97*	1	i	98*
Cn1nc(C(F)(F)F)c(/C=N/OC(=O)c2ccccc2)c1Cl	.	.	i	.
